The list is not random: actives were taken first. Their share in the collection is about 27%.
CYP2C9 activ – activators of human CYP2C9 | P11712 | recombinant CYP2C9, luciferin-H conversion, luminescence; hits give high values; factor 1 = untreated enzyme, 0 = blocked | activation factor at 5 µM | hit rate 1.4% among 96,000;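 active = activation factor of 2 or more for CYP2C9 at a 5 µM dose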;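 also: 0 = sulfaphenazole-blocked wells and 1 = vehicle-only wells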
Cav32 inh – human Cav3.2 channel inhibition, primary screen; O95180; Cav3.2-expressing cells, Fluo-4 calcium fluorescence FDSS; hits give low values; B-score at 10 µM; hit rate 4% among 100,000; AID 449739;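 active = single-dose well whose peak fluorescence ratio is a statistical outlier from its plate by either plate-standardised score or position-corrected B-score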
Pyk2 oligo antag – Pyk2 (human) oligomerization antagonism. hit rate 0.83% among 99,000. Q293 cells, Pyk2 FERM NanoBiT luminescence; hits give low values. z-score (the deposit names both 25 µM and 10 µM). AID 1347419;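 active = Z-score of -3 or lower, scaled per plate to the spread of control and sample wells; inactive = z-score above -3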;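 also: negative z-score means lost luminescence so less FERM oligomerization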
Target sequence (Q14289 whole entry, looked up): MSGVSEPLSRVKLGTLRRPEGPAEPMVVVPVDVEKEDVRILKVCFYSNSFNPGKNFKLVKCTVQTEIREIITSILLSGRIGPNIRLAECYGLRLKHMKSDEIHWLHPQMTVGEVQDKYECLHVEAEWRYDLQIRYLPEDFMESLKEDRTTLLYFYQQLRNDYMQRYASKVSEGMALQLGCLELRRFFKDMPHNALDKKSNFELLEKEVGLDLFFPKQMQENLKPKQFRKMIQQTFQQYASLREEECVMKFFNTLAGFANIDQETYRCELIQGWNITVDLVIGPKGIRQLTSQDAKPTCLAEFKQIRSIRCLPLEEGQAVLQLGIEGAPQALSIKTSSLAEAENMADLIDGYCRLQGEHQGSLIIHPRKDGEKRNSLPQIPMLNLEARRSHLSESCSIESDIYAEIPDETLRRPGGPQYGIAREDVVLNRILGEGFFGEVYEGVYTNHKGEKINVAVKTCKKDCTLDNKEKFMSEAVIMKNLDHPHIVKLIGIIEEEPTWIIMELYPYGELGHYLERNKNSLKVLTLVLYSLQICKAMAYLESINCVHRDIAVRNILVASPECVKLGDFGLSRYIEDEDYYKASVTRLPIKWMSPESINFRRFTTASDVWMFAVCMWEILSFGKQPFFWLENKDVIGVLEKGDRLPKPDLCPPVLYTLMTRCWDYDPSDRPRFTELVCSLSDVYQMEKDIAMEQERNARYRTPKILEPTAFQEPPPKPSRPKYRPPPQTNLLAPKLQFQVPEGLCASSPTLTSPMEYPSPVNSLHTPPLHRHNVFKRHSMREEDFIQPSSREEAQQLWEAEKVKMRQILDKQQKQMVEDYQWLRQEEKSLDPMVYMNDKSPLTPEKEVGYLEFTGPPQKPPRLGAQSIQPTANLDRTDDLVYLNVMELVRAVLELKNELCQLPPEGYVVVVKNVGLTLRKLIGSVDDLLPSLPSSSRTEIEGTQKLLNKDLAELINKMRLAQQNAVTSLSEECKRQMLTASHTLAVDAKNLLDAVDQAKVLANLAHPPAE
CYP2C19 activ – increases human CYP2C19 enzyme activity. P33261. recombinant CYP2C19, luciferin-H EGE luminescence; hits give high values; 0 = fully inhibited enzyme, 1 = untreated enzyme. activation factor at 5 µM. 96,000 tested, under 10 active;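 active = activation factor of at least 2 at 5 µM in the primary screen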;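 also: 0 = wells with 2.5 mM tranylcypromine and 1 = vehicle-only wells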
CYP2C19 inh – blocks human cytochrome P450 2C19. CYP2C19 Supersomes, luciferin-H EGE luminescence, 30 min. inhibition, % at 5 µM. hit rate 21% among 96,000;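 active = CYP2C19 inhibition above a set limit at 5 µM in the primary screen, cut at about 50% in these data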;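 also: plate controls were negative control wells for no effect and 2.5 mM tranylcypromine positive control for full effect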
CYP2C9 inhib – human CYP2C9 inhibition; CYP2C9 Supersomes, luciferin-H conversion, luminescence; hit rate 20% among 96,000; inhibition, % at 5 µM;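 active = blocking of liver enzyme CYP2C9 beyond about 50% at 5 µM, limit read from the data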
An asterisk follows results filed as active; · = no result shown.

SMILES	CYP2C9 activ	Cav32 inh	Pyk2 oligo antag	CYP2C19 activ	CYP2C19 inh	CYP2C9 inhib
COc1nc(N/N=C/c2ccc(C)cc2)nc(N2CCCCC2)n1	·	·	-1.44	·	·	·
COc1ccc(S(=O)(=O)Nc2ccc3c(c2)OCO3)cc1C(=O)O	0.9	-0.701	1.09	0.9	10.8	11.4
NS(=O)(=O)c1ccc(NC(=O)COC(=O)CCNC(=O)NC23CC4CC(CC(C4)C2)C3)cc1	0.4	-0.163	0.04	0.7	29.6	64.8*
CCC(c1nnc(SCc2nc3ccccc3s2)n1Cc1ccccc1)N(C)C (stereo not drawn)	0.3	-1.17	0.04	0.2	80.6*	74.4*
CCOC(=O)c1cc2c(=O)n3cccc(C)c3nc2n(CC2CCCO2)c1=NC(C)=O (stereo not drawn)	·	5.12*	-0.16	·	·	·
CCc1nnc(NC(=O)CSc2nc3ccccc3o2)s1	0.4	0.516	0.18	1	2.0	58.7*
O=C(CC1(O)C(=O)N(CCc2ccccc2)c2ccccc21)c1ccco1 (stereo not drawn)	0.3	0.316	-0.46	0.3	70.8*	74.0*
CCCOc1ccc(C2C(=O)N(C3CCCCCC3)CC(=O)N2Cc2ccco2)cc1OC (stereo not drawn)	0.7	-0.523	0.26	1	4.1	27.3
COc1ccc(C(=O)NCC23C=CC(O2)C2C(=O)N(Cc4ccccc4)C(=O)C23)cc1 (stereo not drawn)	0.7	1.13	-0.39	0.4	62.1*	34.2
COc1cccc(Nc2ncccc2C(=O)Nc2ccccc2)c1	0.7	-3.14	-1.12	0.8	22.2	25.4
COc1ccccc1NC(=O)C(=O)Nc1ccccn1	2.3*	-0.723	-0.95	0.8	18.0	-133.0
CCCCCCn1c(NCC)nc2c1c(=O)[nH]c(=O)n2C	1.2	0.281	-1.13	1	-1.7	-15.4
Cc1ccc(-c2nc3ccccc3o2)cc1NC(=O)c1ccc2c(c1)OCO2	0.3	-1.24	-0.28	0.5	49.7	70.1*
COCCOC(=O)c1c(C)oc2ccc(OCC=C(C)C)cc12	0.9	-1.09	0.97	0.8	20.2	14.2
O=C(CSc1ncnc2c(-c3ccc(Cl)cc3)nsc12)c1ccccc1	0.9	-0.883	-0.59	1	-0.3	8.8
Cc1ccc(C(=O)Cn2c(C(=O)/C=C/c3ccccc3)nc3ccccc32)cc1	1.1	0.699	-1.29	1	4.4	-11.2
O=S(=O)(NCCc1csc(-c2ccccc2)n1)c1ccc2c(c1)OCCO2	0.9	-6.18*	-0.35	0.1	89.2*	14.4
CC(=O)Nc1ccc(S(=O)(=O)NCC(=O)OC(C)c2ccccc2Cl)cc1 (stereo not drawn)	·	·	0.64	·	·	·
O=C(c1cccn2c(=O)c3ccccc3nc12)N1CCN(c2ccccn2)CC1	0.4	1.35	0.1	0.6	35.8	59.3*
COc1ccccc1CN1C(=O)[C@@H]2Cc3c([nH]c4ccccc34)C(C)(C)N2C1=O	·	0.687	·	·	·	·
O=C(N/N=C/c1ccc(Sc2ccccn2)o1)c1cc2ccccc2cc1O	0.1	-4.99*	-0.15	0	98.2*	87.9*
COc1ccc(NC(=O)CSC2=C(C#N)C(c3ccco3)C(C(=O)Nc3nc4ccccc4s3)=C(C)N2)cc1 (stereo not drawn)	·	-1.47	-0.89	·	·	·
COc1ccccc1N1CCN(/N=C/C=C\c2ccco2)CC1	1	-0.799	-0.36	0.8	18.5	0.6
CCOC(=O)c1cnc2nc(NCc3ccc(OCc4ccccc4)cc3)[nH]n2c1=O	0.1	-0.0563	0.64	0.8	19.4	87.1*
Cc1ccc(-c2nnc(SCC(=O)Nc3ccc(S(=O)(=O)N4CCCCCC4)cc3)o2)cc1	0.7	-1.87	0.52	0.9	7.8	25.3
SMILES	CYP2C9 activ	Cav32 inh	Pyk2 oligo antag	CYP2C19 activ	CYP2C19 inh	CYP2C9 inhib
CCCc1cc(C(=O)Nc2ccccc2C(=O)OC)no1	2.2*	0.395	·	0.8	19.8	-117.3
CCOC(=O)c1cnn(-c2cccc(Cl)c2)c1N	0.6	0.586	-0.14	0.4	62.1*	42.4
COc1cccc(-c2csc(N3CCN(Cc4ccccc4)CC3)n2)c1	0.8	-0.0417	0.43	0.9	12.6	23.7
C[C@@H]1NC(=O)c2cc([N+](=O)[O-])cc(I)c2NCC[C@@H](C(N)=O)NC(=O)[C@H](CC(N)=O)NC1=O	·	-0.162	·	·	·	·
CCCCC(c1nnnn1Cc1ccco1)N1CCN(C(=O)c2ccco2)CC1 (stereo not drawn)	0.5	-0.297	-0.99	0.1	85.3*	50.7*
CCCC(=O)NC(Nc1ccccc1F)C(Cl)(Cl)Cl (stereo not drawn)	0.4	-0.172	·	0.5	53.1*	56.7*
